PubChem BioAssay
Active and inactive are the calls of the source. Unless noted, how the calls were made is not given here.

Experiments:
[1] = system: XIP peptide (Xip251-270) binding; assay: XIP fragment 251-270 binding compounds – biochemical, small-molecule microarray, fluorescence 635/667 nm, 0.1 µg/mL protein, primary screen (AID 1182); details: fluorescent protein binding, 635 nm, higher = more signal, called active from +8 up or from −8 down
XIP peptide (Xip251-270) = assay: compounds binding XIP fragment 251-270 – biochemical, small-molecule microarray, fluorescence 635/667 nm, 0.5 µg/mL protein, primary screen (AID 1183); details: fluorescence 635 nm, higher = more signal
[2] = blood-stage malaria parasite viability loss – strain 3D7, DAPI fluorescence, 100 nL, primary screen (AID 1184);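 further: parasites grown inside human red blood cells in medium with human serum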; details: P. falciparum 3D7 growth, 3 d, higher = more signal
[3] = biological target: Homeobox protein Hox-A13 (Mus musculus) (UniProt Q62424); assay: disruptors of Hoxa13 oligonucleotide interaction – biochemical, fluorescence polarization, labeled oligonucleotide, primary screen (AID 1185); details: Hoxa13:DNA binding, 15 min, higher = more signal, called active from +8 up or from −8 down
Sequence of Homeobox protein Hox-A13 (Mus musculus) (Q62424 whole entry, looked up): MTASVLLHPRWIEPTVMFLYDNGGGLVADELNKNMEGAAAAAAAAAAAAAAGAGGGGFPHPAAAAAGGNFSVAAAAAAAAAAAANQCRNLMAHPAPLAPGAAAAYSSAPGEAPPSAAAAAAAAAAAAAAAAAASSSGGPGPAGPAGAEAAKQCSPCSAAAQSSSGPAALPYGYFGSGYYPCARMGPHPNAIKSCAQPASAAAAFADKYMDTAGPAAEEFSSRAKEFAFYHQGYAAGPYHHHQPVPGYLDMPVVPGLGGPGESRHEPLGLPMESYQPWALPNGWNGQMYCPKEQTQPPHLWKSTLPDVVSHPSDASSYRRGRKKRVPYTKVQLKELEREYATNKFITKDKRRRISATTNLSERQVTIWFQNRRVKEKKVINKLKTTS

[4] = blockers of DNA damage checkpoint Chk1 activation – imaging, HeLa, hydroxyurea, phospho-Chk1 antibody, percent positive cells, primary screen (AID 1186); details: hydroxyurea-induced phospho-Chk1 immunofluorescence imaging, higher = more signal
[5] = blockers of DNA damage checkpoint Chk1 activation – imaging, HeLa, hydroxyurea, phospho-Chk1 nuclear intensity, primary screen (AID 1187); details: hydroxyurea-induced phospho-Chk1 immunofluorescence imaging, higher = more signal

Row | SMILES | composite z-score [1] | composite z-score (XIP peptide (Xip251-270)) | z-score [2] | z-score [3] | z-score [4] | z-score [5]
1 | CC[C@@H]1O[Si](C(C)C)(C(C)C)c2c1cc(-c1cc(C)c(OC)c(C)c1)nc2-c1ccc(Oc2ccccc2)cc1 | -0.162 (inactive) | -0.22 | 0.0977 | -1.52 (inactive) | -0.557 (inactive) | -0.461 (inactive)
2 | C=CCC(OC(C)=O)[C@@H]1[C@@H](N(Cc2cc3ccccc3o2)C(=O)Cc2ccc(F)cc2)c2cc(OCCCO)ccc2N1C(=O)Cc1ccc2ccccc2c1 (stereo partly specified) | -0.0865 (inactive) | -0.507 | 0.694 | -1.9 (inactive) | 0.725 (inactive) | 0.113 (inactive)
3 | CCCCCCCCCCC(O)C1C=CC2C(=O)N(c3ccccc3)C(=O)C2N1Nc1ccc(C#N)cc1 (stereo unspecified) | 1.53 (inactive) | 0.419 | -0.562 | -1.23 (inactive) | 0.0905 (inactive) | 0.15 (inactive)
4 | COc1ccc([Si](C)(C)[C@@H]2[C@@H](CCO)O[C@]3(C(=O)N(Cc4ccccc4)c4ccc(N5CCOC5=O)cc43)[C@H]2C)cc1 | 0.849 (inactive) | 0.869 | -2.79 | -1.94 (inactive) | -1.29 (inactive) | -1.14 (inactive)
5 | C=CCOC(=O)[C@@]1(Cc2ccccc2)C[C@H]2CO[C@H](c3ccc(OC)cc3)N2C1=O | -0.373 (inactive) | -0.0614 | -0.829 | -3.45 (inactive) | -0.0248 (inactive) | -0.386 (inactive)
6 | COc1ccc([Si](C)(C)[C@@H]2[C@@H](CCO)O[C@]3(C(=O)N(Cc4cccc(NC(=O)[C@H](C)O)c4)c4ccccc43)[C@H]2C)cc1 | 0.789 (inactive) | 0.755 | -2.69 | -5.95 (inactive) | 0.214 (inactive) | -0.189 (inactive)
7 | CCOC(=O)C[C@H]1[C@H](OC(=O)c2ccc(C(=O)c3ccccc3)cc2)[C@@H](NC(=O)c2ccc(-c3ccccc3)cc2)c2cc(OCCCO)ccc2N1C(=O)Cc1ccc(OC)cc1 | -0.555 (inactive) | -0.187 | -0.75 | -1.41 (inactive) | 0.0183 (inactive) | 0.25 (inactive)
8 | CCCCC(CC)C(O)C1C=CC2C(=O)N(c3ccccc3)C(=O)C2N1Nc1ccccc1F (stereo unspecified) | 0.634 (inactive) | 0.0509 | -0.579 | -2.25 (inactive) | 0.322 (inactive) | 0.195 (inactive)
9 | COc1cc2c(cc1O)C=[N+](Cc1sc3ccccc3c1Cl)CC2 | 0.669 (inactive) | 0.133 | -1.84 | -5.22 (inactive) | 0.399 (inactive) | 0.9 (inactive)
10 | CC1CC/C=C\[C@H]2OC34C=CCN(Cc5ccccc5)C(=O)[C@H]3N(C(CO)C(C)C)C(=O)[C@@H]4C2C(=O)O1 (stereo partly specified) | 0.0855 (inactive) | -0.555 | 0.597 | -5.14 (inactive) | -0.0785 (inactive) | -0.204 (inactive)
11 | O=C(c1ccccc1)N1C(=O)[C@]2(Cc3ccccc31)N=C(c1ccc(OCCCO)cc1)O[C@@H]2c1ccccc1 | 0.409 (inactive) | 0.387 | -1.87 | -5.04 (inactive) | 0.546 (inactive) | 0.796 (inactive)
12 | C=CC[C@@H](OC(=O)Nc1ccc(OC)cc1)c1ccc(O)c(F)c1 | 1.29 (inactive) | -1.1 | 0.765 | -3.65 (inactive) | 0.0919 (inactive) | 0.0113 (inactive)
13 | COc1cc(C(O)C2C=CC3C(=O)N(C)C(=O)C3N2Nc2ccccc2)cc(OC)c1OC (stereo unspecified) | 1.13 (inactive) | -0.0114 | -0.164 | -3.7 (inactive) | -0.129 (inactive) | -0.0016 (inactive)
14 | COC(=O)C1=CC(CCCO)=CC(c2cccs2)N(Cc2cccc(OC(F)(F)F)c2)C=C1C(=O)OC (stereo unspecified) | 0.348 (inactive) | 0.706 | -1.78 | -7.24 (inactive) | 0.128 (inactive) | 0.39 (inactive)
15 | CCC#CCN(Cc1ccccc1Br)[C@H](/C=C/C1CC1)[C@@H](O)Cc1ccccc1 | -0.243 (inactive) | 0.0059 | -3.17 | -0.634 (inactive) | -0.887 (inactive) | -0.875 (inactive)
16 | COCCOC(=O)N1C(=O)[C@@]2(c3cc(C#CC4(O)CCCCCC4)ccc31)[C@H](C(=O)Nc1nc3ccccc3s1)[C@H]1C(=O)O[C@H](c3ccccc3)[C@H](c3ccccc3)N1[C@@H]2c1ccc(O)cc1 | 0.479 (inactive) | 0.817 | 0.219 | -1.09 (inactive) | -0.205 (inactive) | 0.0486 (inactive)
17 | COc1ccc([Si](C)(C)[C@H]2[C@H](CC(=O)N3Cc4ccccc4C[C@H]3CO)O[C@@]3(C(=O)N(Cc4ccc(N5CCOC5=O)cc4)c4ccccc43)[C@@H]2C)cc1 | 1.61 (inactive) | 0.742 | -0.847 | -3.92 (inactive) | -0.719 (inactive) | -0.869 (inactive)
18 | COc1ccc(CCNC(=O)[C@@]2(c3ccc([N+](=O)[O-])cc3)CC(=O)N(C3CCCCC3)[C@@H]2c2ccc(CO)cc2)cc1 | 1.48 (inactive) | 0.662 | -0.171 | -4.2 (inactive) | -0.192 (inactive) | 0.0527 (inactive)

Row | SMILES | composite z-score [1] | composite z-score (XIP peptide (Xip251-270)) | z-score [2] | z-score [3] | z-score [4] | z-score [5]
19 | CCCC=C(CCC)[C@@H](NC(=O)c1cccs1)c1ccc(C(=O)OC)cc1 | -0.185 (inactive) | 0.285 | -0.417 | -0.907 (inactive) | -0.255 (inactive) | -0.354 (inactive)
20 | C=CC[C@H](OC(=O)Nc1ccc(SC)cc1)c1ccc(O)c2ccccc12 | 1.07 (inactive) | 0.728 | -0.922 | -1.35 (inactive) | -0.0114 (inactive) | 0.142 (inactive)
21 | CC(C)N1C(=O)C[C@@](C(=O)O)(c2ccc([N+](=O)[O-])cc2)[C@H]1c1ccc(CO)cc1 | 1.04 (inactive) | 0.916 | -0.352 | -2.9 (inactive) | -0.198 (inactive) | -0.0057 (inactive)
22 | COC(=O)[C@@]1(Cc2ccccc2)[C@H]2c3cc(C(=O)N4CCCC4)n(CCc4ccccn4)c3C[C@H]2CN1C(=O)c1ccccc1 | 1.44 (inactive) | 0.663 | -1.25 | -5.78 (inactive) | 0.249 (inactive) | 0.491 (inactive)
23 | CN(C)C(=O)[C@]1(Cc2ccccc2CN=[N+]=[N-])N=C(c2ccc(OCCCO)cc2)O[C@@H]1c1ccccc1 | 0.908 (inactive) | 0.738 | -2.78 | -6.11 (inactive) | -0.52 (inactive) | -0.266 (inactive)
24 | NC(=O)NCC#Cc1ccc2c(c1)[C@]1(C(=O)N2)[C@H](c2ccccc2OCCO)N2[C@H](c3ccccc3)[C@H](c3ccccc3)OC(=O)[C@H]2[C@@H]1C(=O)O | 0.654 (inactive) | 0.418 | -0.373 | -7.04 (inactive) | 0.109 (inactive) | 0.239 (inactive)
25 | CCCCC(CC)C(O)C1C=CC2C(=O)N(C)C(=O)C2N1Nc1ccccc1 (stereo unspecified) | -0.12 (inactive) | 0.298 | 0.537 | -4.08 (inactive) | 0.168 (inactive) | -0.174 (inactive)
26 | CCOc1cc(C(O)C2C=CC3C(=O)NC(=O)C3N2Nc2ccc(Cl)cc2Cl)ccc1O (stereo unspecified) | -0.736 (inactive) | 0.966 | 0.0361 | -2.05 (inactive) | 0.394 (inactive) | 0.627 (inactive)
27 | CCCC=C(CCC)[C@@H](NP(=O)(c1ccccc1)c1ccccc1)c1ccc(-c2ccccc2)cc1 | 0.356 (inactive) | 0.42 | 0.0851 | -1.13 (inactive) | 0.175 (inactive) | -0.0233 (inactive)
28 | [N-]=[N+]=NCc1ccccc1[C@@H]1OC(c2ccc(OCCCO)cc2)=N[C@]1(CCS(=O)(=O)c1ccccc1)C(=O)O | 0.573 (inactive) | 0.964 | 0.692 | -4.86 (inactive) | 0.162 (inactive) | 0.23 (inactive)
29 | O=C(NCCN1CCOCC1)[C@@H]1c2ccccc2C(=O)N(C2Cc3ccccc3C2)[C@H]1c1ccc(CO)cc1 | 1.54 (inactive) | 0.584 | -0.98 | -3.28 (inactive) | -0.61 (inactive) | -0.411 (inactive)
30 | CC1=C2[C@@H](CCc3ccccc3)OB(O)C[C@@H]2[C@@H]2C(=O)N(Cc3ccccc3)C(=O)[C@@H]2C1 | 0.291 (inactive) | 0.629 | 1.62 | -7.81 (inactive) | 0.235 (inactive) | 0.264 (inactive)
31 | CCCCCCCCCC(O)C1C=CC2C(=O)N(c3ccccc3)C(=O)C2N1Nc1cc(OC)c(OC)c(OC)c1 (stereo unspecified) | -0.26 (inactive) | 0.206 | -0.412 | -2.06 (inactive) | 0.297 (inactive) | 0.0284 (inactive)
32 | COC(=O)[C@@]1(Cc2ccccc2)[C@H]2c3cc(C(=O)N(C)C)n(Cc4ccc(C)o4)c3C[C@H]2CN1C(=O)c1ccccc1 | 0.681 (inactive) | -0.523 | -1.81 | 0.0385 (inactive) | 1.19 (inactive) | 0.841 (inactive)
33 | O[C@@H](Cc1ccccc1)[C@@H](/C=C/C1CC1)N(CC#Cc1ccccc1)Cc1ccccc1Br | -0.112 (inactive) | 0.13 | -2.81 | -0.167 (inactive) | -0.36 (inactive) | -0.214 (inactive)
34 | COc1ccc([Si](C)(C)[C@@H]2[C@@H](CC(=O)N3CCC[C@H]3CO)O[C@]3(C(=O)N(Cc4cccc(N5C(=O)COc6ccccc65)c4)c4ccccc43)[C@H]2C)cc1 | 0.527 (inactive) | 0.608 | -0.317 | -2.42 (inactive) | -0.167 (inactive) | -0.614 (inactive)
35 | C=C[C@@H](CO)N(Cc1ccc(OC)cc1)S(=O)(=O)c1ccc(Br)cc1 | -0.798 (inactive) | -0.315 | -0.0153 | -3.98 (inactive) | -0.289 (inactive) | -0.157 (inactive)
36 | COCCCNC(=O)[C@@H]1c2ccccc2C(=O)N(C(C)C)[C@H]1c1ccc(CO)cc1 | 0.147 (inactive) | -0.0343 | -0.324 | -1.03 (inactive) | -0.244 (inactive) | -0.504 (inactive)
